These results are taken from PubChem BioAssay AID624417 (National Center for Advancing Translational Sciences (NCATS), 2012).

Hit rate of the full screen: of about 410,000 compounds, about 6,400 (1.6%) were called active. Not shown: some 20% with an inconclusive outcome. Many of the other results were omitted from the sample, so actives are more common in it than they were. Values without a mark were called inactive. The call rests on the fitted dose curve; in most records, active means well fitted inhibition curve with a large enough effect; inconclusive means small, poorly fitted or top-dose-only effect; inactive means no such curve, though single readings can be large or run the other way.
On the % scale 0 is the no-effect control and ±100 the full control effect; potency means the concentration at half of the fitted maximal effect.

Chain of Glucagon-like peptide 1 receptor (Homo sapiens) (P43220 whole entry, looked up): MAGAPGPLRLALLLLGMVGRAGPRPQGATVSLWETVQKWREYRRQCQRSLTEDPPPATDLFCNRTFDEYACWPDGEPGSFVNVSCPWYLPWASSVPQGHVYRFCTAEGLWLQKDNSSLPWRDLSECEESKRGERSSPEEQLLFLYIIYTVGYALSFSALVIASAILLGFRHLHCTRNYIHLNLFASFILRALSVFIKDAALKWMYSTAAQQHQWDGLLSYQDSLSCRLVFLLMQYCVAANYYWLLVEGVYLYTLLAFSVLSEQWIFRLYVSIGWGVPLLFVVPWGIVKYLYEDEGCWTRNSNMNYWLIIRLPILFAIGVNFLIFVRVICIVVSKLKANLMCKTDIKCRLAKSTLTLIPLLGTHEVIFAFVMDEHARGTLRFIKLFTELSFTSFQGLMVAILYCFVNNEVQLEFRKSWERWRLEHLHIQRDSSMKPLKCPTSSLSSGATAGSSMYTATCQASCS

This test concerns the target Glucagon-like peptide 1 receptor (Homo sapiens) (UniProt P43220). Put plainly: qHTS of GLP-1 Receptor Inverse Agonists (Inhibition Mode). Further: nearly all actives have a fitted effect of over 55% in size. The following applies: HEK293 GLP-1R CRE-luciferase, luminescence, 24 h, GLP-1R form is constitutively active; series mostly up to 38.3 µM; activity change, negative = inhibition: at the top concentration. In outline: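 GLP-1R inverse agonism mode: basal reporter luminescence in engineered HEK293 cells measured after one day of compound exposure at 37 deg C, with a 12 min room-temperature detection step.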
In general terms: Quantitative high-throughput screening tests each substance at several concentrations.
Turning to `COc1ccc(CNC2CCCCC2)cc1`, the “activity change, negative = inhibition” value was 9.28%.

For the compound `O=C1CCC(CCC(=O)N2CCCC(C(=O)c3ccc(Cl)cc3)C2)=NN1` (configuration not stated), the “activity change, negative = inhibition” value is 16%.

For `CCOC(=O)C1CCCN(C(=O)c2ccc(N(C)C)cc2)CC1` (configuration not stated), the “activity change, negative = inhibition” value was 18.7%.

With `CCN1CCN(c2ncc3c(n2)CC(c2ccccc2O)CC3=O)CC1` (configuration not stated), the Potency is 10 µM (active).

`Nc1nonc1-n1nnc(C(=O)N/N=C/C2CCCCC2)c1-c1ccccc1`: the “activity change, negative = inhibition” value was 22.9%.

For `CCOc1ccc(S(=O)(=O)Nc2ccc(C(=O)NCCCN3CCCC3=O)cc2)cc1`, the “activity change, negative = inhibition” value was 8.39%.

As to `Cc1nc2ccccc2nc1N/N=C/c1ccc(O)cc1O`, the “activity change, negative = inhibition” value was -9.04%.

With `Cc1ccc(-c2noc(CSc3nnc(-c4ccc(Cl)cc4)n3C)n2)cc1`, the “activity change, negative = inhibition” value was 12.7%.

Take `CCCNC(=O)C1(C)CCN1C(=O)C1(c2ccccc2)CC1` (configuration not stated): the “activity change, negative = inhibition” value was 9.22%.

For the compound `Cc1cccc(C(=O)NC(=S)N(C)C2CCCCC2)c1`, the “activity change, negative = inhibition” value was -23.1%.

Consider `CC(=O)c1ccc(S(=O)(=O)Nc2ccc(C(=O)NCC(c3ccccc3)N(C)C)cc2)cc1` (configuration not stated), for which the “activity change, negative = inhibition” value was 7.27%.

Consider `COc1ccc(S(=O)(=O)NC(C)C)cc1C(=O)NC1CCCCC1`, for which the “activity change, negative = inhibition” value was 5.65%.

On to `COc1ccc(/C=N/Nc2ncnc3sc4c(c23)CCCC4)cc1O`, for which the Potency was 10 µM (active).

Take `COc1cc(C(O)c2nc(-c3cccc(C(=O)O)c3)cs2)ccc1F` (configuration not stated): the “activity change, negative = inhibition” value was 30.9%.

Consider `CCc1cc(=O)oc2c(C)c(OCC(=O)NCCN3CCOCC3)ccc12`, for which the “activity change, negative = inhibition” value is 40.4%.

For the compound `O=C(O)c1ccccc1Cc1ccc(F)c2ccccc12`, the “activity change, negative = inhibition” value is -24.8%.

Take `CN(Cc1ccc(C(F)(F)F)cc1)C(=O)[C@H]1O[C@@H](n2cnc3c(N)ncnc32)[C@H](O)[C@@H]1O`: the “activity change, negative = inhibition” value is 28.2%.

`COc1cc(CNC2CCCC2)c(Br)cc1OCc1ccccc1`: the Potency is 3.16 µM (active).

`O=c1cc(CN2CCN(c3cccc(Cl)c3)CC2)c2cc3c(cc2o1)CCCC3`: the “activity change, negative = inhibition” value is 0%.

For `Cc1csc(SCC(=O)Nc2ccc(C)c(S(=O)(=O)N(C)C)c2)n1`, the “activity change, negative = inhibition” value was 4.33%.

Turning to `O=C(c1ccccc1)N1CCN(c2cc(-c3ccccc3)nc3cc(-c4cccc(Cl)c4)nn23)CC1`, the “activity change, negative = inhibition” value was 6.15%.

For the compound `CCOc1ccc(CCNC(=O)COC(=O)c2ccc(C)c(S(=O)(=O)N3CCOCC3)c2)cc1OCC`, the “activity change, negative = inhibition” value is 3.97%.

`OC[C@@H]1CN(Cc2ccc(F)cc2)C[C@H](n2cnc3c(NC4CCCC4)ncnc32)O1`: the “activity change, negative = inhibition” value was 5.41%.

Regarding `CCN1C(=O)[C@H]2[C@@H](c3ccc(C(F)(F)F)cc3)N[C@]3(CCCN(Cc4ccc(Br)cc4)C3=O)[C@H]2C1=O`, the Potency is 12.6 µM (active).

For the compound `Cc1ccccc1OS(=O)(=O)c1cccc([N+](=O)[O-])c1`, the “activity change, negative = inhibition” value is -32.3%.

For the compound `CCOn1c(SC(C)C)nc2ccccc2c1=O`, the “activity change, negative = inhibition” value was -1.53%.

Turning to `Cc1ccc(Nc2c3c(nc4ccccc24)CCC3)cc1`, the Potency was 5.62 µM (active).

As for `COCCNc1nc(NCc2ccc(NC(C)=O)cc2)c2sccc2n1`, the “activity change, negative = inhibition” value was -0.0128%.

For `CC1CCc2c(nc3ncnn3c2Nc2ccc(OC(F)(F)F)cc2)C1` (configuration not stated), the Potency is 11.2 µM (active).

On to `CO[C@@H]1CN(C)C(=O)c2cc(NC(=O)C3CC3)ccc2OC[C@H](C)N(C(=O)CN2CCOCC2)C[C@@H]1C`, for which the “activity change, negative = inhibition” value was 19.3%.

Take `Fc1ccc(-c2ccc(CNCc3ccccn3)o2)cc1Cl`: the “activity change, negative = inhibition” value is -18.3%.

For `CC(C)Nc1ncnc2c1ncn2[C@H]1CN(Cc2ccncc2)C[C@@H](CO)O1`, the “activity change, negative = inhibition” value is 29.6%.

As to `CCC1=Nc2cc(C(=O)NCCCN3CCOCC3)ccc2Sc2ccc(Br)cc21`, the Potency is 11.2 µM (active).

In the case of `O=C(O)C(=Cc1ccc([N+](=O)[O-])cc1)CCc1ccccc1`, the “activity change, negative = inhibition” value was 3.42%.

Take `CCCCn1c(CN2CCN(CCO)CC2)nc2ccccc21`: the “activity change, negative = inhibition” value is 2.47%.

With `O=C(NC1CCCC1)C1c2ccccc2OCC(=O)N1CC(F)(F)F` (configuration not stated), the “activity change, negative = inhibition” value was 20.3%.

On to `CC(Sc1ccc(S(=O)(=O)N2CCN(C)CC2)cn1)C(=O)NC1CCCC(C)C1C` (configuration not stated), for which the “activity change, negative = inhibition” value was 6.55%.

On to `COCCNC(=O)C1CCCN(Cc2ccccc2Cl)CC1` (configuration not stated), for which the “activity change, negative = inhibition” value was 5.05%.

For the compound `CCNC(=O)C1(C)CCCN(Cc2noc(-c3ccccc3OC)n2)C1` (configuration not stated), the “activity change, negative = inhibition” value was -13.4%.

As for `O=[N+]([O-])c1ccc(CN2CC(N3CCC(c4ccccc4)CC3)CS2(=O)=O)cc1` (configuration not stated), the “activity change, negative = inhibition” value is -15.4%.

On to `O=C(NCCN1CCOCC1)c1ccc2c(c1)N(Cc1cccc(Cl)c1)C(=O)c1ccccc1S2(=O)=O`, for which the “activity change, negative = inhibition” value was -27.9%.

Take `COc1ccc(CCNC(=O)C(=O)NCC2CCCN2S(=O)(=O)c2cccs2)cc1OC` (configuration not stated): the “activity change, negative = inhibition” value was 12.1%.

Regarding `O=S1(=O)CC(N2CCN(CCO)CC2)CN1Cc1cn(Cc2cccc(Cl)c2)nn1` (configuration not stated), the “activity change, negative = inhibition” value was 13.8%.

As for `CN1CCN(C2Cc3ccc(Cl)cc3Sc3ccc(F)cc32)CC1` (configuration not stated), the Potency is 8.91 µM (active).

As to `COCC(=O)N1CCCC(C(=O)c2ccc(C(F)(F)F)cc2)C1` (configuration not stated), the “activity change, negative = inhibition” value was 4.28%.

Turning to `O=C(NNC(=O)C1CCN(c2ncccn2)CC1)c1ccccc1`, the “activity change, negative = inhibition” value is 13.1%.

Turning to `O=C(CSc1ccccc1)Nc1cc(Cl)ccc1Oc1ccccc1`, the Potency is 11.2 µM (active).

In the case of `NS(=O)(=O)c1ccc(CCNc2nc(C(F)(F)F)nc3ccccc23)cc1`, the “activity change, negative = inhibition” value was -12.4%.

Consider `O=C(NNc1cc(Cl)cc(Cl)c1)c1c(F)cccc1Cl`, for which the Potency is 10 µM (active).

Take `Cc1ccc(-c2c(N)nc3ncccn23)cc1`: the “activity change, negative = inhibition” value was 8.12%.

With `CCOC(=O)N1CCN(C(=O)c2ccc(S(=O)(=O)Nc3cccc(C(F)(F)F)c3)cc2)CC1`, the “activity change, negative = inhibition” value was -8.41%.

In the case of `CCN(Cc1ccncc1)C(=S)Nc1ccccc1C`, the “activity change, negative = inhibition” value is -2.47%.

Turning to `C[C@@H]1CN([C@@H](C)CO)C(=O)CCCn2nncc2CO[C@@H]1CN(C)S(=O)(=O)c1ccc(-c2ccccc2)cc1`, the “activity change, negative = inhibition” value was 2.95%.

As to `O=c1cc(Cn2nnc(-c3ccc(Cl)cc3)n2)nc2sccn12`, the Potency entry was “inactive”.

On to `COc1ccc(C(=O)Nc2onc3c2CCCC3)cc1`, for which the Potency is 11.2 µM (active).

Take `COC(=O)C1(C(=O)OC)C/C=C\CN(S(=O)(=O)c2ccccc2[N+](=O)[O-])CCC1`: the “activity change, negative = inhibition” value was 15.5%.

In the case of `CCc1nc2c(OCC(N)=O)cccn2c1N(C)C(=O)c1ccc(OC)cc1`, the “activity change, negative = inhibition” value was 21.3%.
